Source: PubChem BioAssay (EPA / NIEHS)
Inconclusive results are not listed. Activity calls are given as the source filed them. Rule for the calls, unless noted: active = hit-call score of the fitted dose curve at least 0.9, where 1 is the maximum; inconclusive = response in the unintended direction; inactive = score below 0.9.

What was measured:
[1] = target: human Retinoic Acid Receptor beta (RARb), RARB (gene 5915) (UniProt P10826); test: ATG_RARb_TRANS: Attagene TRANS-FACTORIAL HepG2 Assay for human Retinoic Acid Receptor beta (AID 2283004)
How it was run: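 HepG2 cells transiently transfected with multiplexed GAL4-UAS reporter units expressing chimeric NR–Gal4 fusions; 24 h compound exposure. Reporter mRNA quantified by RT-PCR, 6-FAM labelling, HpaI digestion and capillary electrophoresis; gain-of-signal fitted against DMSO baseline.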

[2] = target: Retinoic acid receptor alpha (Homo sapiens) (UniProt P10276); test: ATG_RARa_TRANS: Attagene TRANS-FACTORIAL HepG2 Assay for human Retinoic Acid Receptor alpha (RARa) (AID 2283005)
How it was run: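 HepG2 transiently transfected with multiplex GAL4-UAS reporter units including a human RARa–GAL4 chimera; 24 h compound exposure. Reporter mRNA quantified by RT-PCR, 6-FAM labeling and capillary electrophoresis; gain of signal versus DMSO.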

[3] = target: Peroxisome proliferator-activated receptor gamma (Homo sapiens) (UniProt P37231); test: ATG_PPARg_TRANS: Attagene TRANS-FACTORIAL HepG2 Assay for human Peroxisome Proliferator-activated Receptor-gamma (PPARg) (AID 2283007)
How it was run: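 Gain-of-signal endpoint relative to DMSO, derived from reporter mRNA levels quantified by RT-PCR and capillary electrophoresis. Cells were HepG2 transiently expressing a chimeric NR-Gal4 construct with GAL4-UAS reporters, exposed to chemicals for 24 h.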

[4] = target: Nuclear receptor subfamily 1 group I member 2 (Homo sapiens) (UniProt O75469); test: ATG_PXR_TRANS: Attagene TRANS-FACTORIAL HepG2 Assay for human Pregnane X Receptor (PXR) (AID 2283008)
How it was run: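 HepG2 transfected (FuGene 6) with GAL4-UAS reporter units + PXR-Gal4 chimera; dosed 24 h. Total RNA → oligo(dT) RT → PCR → 6-FAM primer extension → HpaI cut → CE. Gain-of-signal vs DMSO.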

[5] = target: human Retinoic Acid Receptor gamma (RARg), RARG (gene 5916) (UniProt P13631); test: ATG_RARg_TRANS: Attagene TRANS-FACTORIAL HepG2 Assay for human Retinoic Acid Receptor gamma (RARg) (AID 2283009)
How it was run: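 Gain-of-signal relative to DMSO is reported from fluorescent capillary electrophoresis of RT-PCR reporter products. These came from HepG2 cells expressing transfected RARg-GAL4 chimeras with UAS reporters, harvested 24 h after dosing.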

[6] = target: Retinoic acid receptor RXR-alpha (Homo sapiens) (UniProt P19793); test: ATG_RXRa_TRANS: Attagene TRANS-FACTORIAL HepG2 Assay for human Retinoid X Receptor alpha (RXRa) (AID 2283012)
How it was run: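 Chimeric NR-GAL4 trans-activation in HepG2, 24 h treatment; reporter transcripts quantified by fluorescence on capillary electrophoresis, analysed for upward change from DMSO.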

[7] = target: human Retinoid X Receptor beta (RXRb), RXRB (gene 6257) (UniProt P28702); test: ATG_RXRb_TRANS: Attagene TRANS-FACTORIAL HepG2 Assay for human Retinoid X Receptor beta (RXRb) (AID 2283013)
How it was run: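 After a 24 h incubation with test chemical, transfected HepG2 cells carrying NR-Gal4 fusions and GAL4-UAS reporter transcription units yield RNA whose reporter cDNA is FAM-labelled, HpaI-cut and sized by capillary electrophoresis; increases over DMSO are scored.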

[8] = target: human Thyroid Receptor alpha (THRa1), THRA (gene 7067) (UniProt P10827); test: ATG_THRa1_TRANS: Attagene TRANS-FACTORIAL HepG2 Assay for human Thyroid Receptor alpha (THRa1) (AID 2283014)
How it was run: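 HepG2 cells transiently transfected with multiplexed GAL4-UAS reporter units for exogenous chimeric THRa1-Gal4; reporter mRNA measured 24 h after dosing by RT-PCR, 6-FAM labelling, HpaI digestion and capillary electrophoresis. Gain-of-signal fitted versus DMSO baseline.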

[9] = target: human RAR-related Orphan Receptor beta (RORb), RORB (gene 6096) (UniProt Q92753); test: ATG_RORb_TRANS: Attagene TRANS-FACTORIAL HepG2 Assay for human RAR-related Orphan Receptor beta (RORb) (AID 2283010)
How it was run: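 Multiplexed transcription-factor reporter assay: HepG2 cells transiently carrying NR-Gal4/GAL4-UAS constructs, 24 h treatment, mRNA quantified by RT-PCR plus capillary electrophoresis fluorescence; activity scored as induction over DMSO.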

[10] = target: human RAR-related Orphan Receptor gamma (RORg), RORC (gene 6097) (UniProt P51449); test: ATG_RORg_TRANS: Attagene TRANS-FACTORIAL HepG2 Assay for human RAR-related Orphan Receptor gamma (RORg) (AID 2283011)
How it was run: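 Readout: reporter transcript induction (RT-PCR, fluorescent primer extension, capillary electrophoresis) after 24 h compound exposure of transiently transfected HepG2 cells carrying a RORg-Gal4 chimera and GAL4-UAS reporters; DMSO served as baseline, with increasing signal fitted.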

[11] = read-out: Intercellular Adhesion Molecule 1 (ICAM1), ICAM1 (gene 3383); test: BSK_3C_ICAM1: BioMAP Diversity Plus: 3C Assay for Intercellular Adhesion Molecule 1 (ICAM1) Biomarker Activity (AID 2283003; active = hit-call score of the fitted dose curve at least 0.9, where 1 is the maximum; inactive = score below 0.9); conditions: primary human endothelial cells (HUVEC); actives raise or lower the signal
How it was run: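 Using DMSO as baseline, bidirectional curve fitting was applied to ICAM-1 ELISA signals from HUVEC in the 3C system, measured 24 h after compound addition.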

[12] = BSK_3C_Proliferation: Cell Proliferation Assessment in the BioMAP Diversity Plus: 3C Assay (AID 2283006; active = hit-call score of the fitted dose curve at least 0.9, where 1 is the maximum; inactive = score below 0.9;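 for AC50: potency may reflect either rise or fall in cell number versus DMSO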); conditions: primary human endothelial cells (HUVEC)
How it was run: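 Measured here: sulforhodamine B (0.1%) staining of TCA-fixed sub-confluent umbilical vein endothelial cultures 48 h post-dosing, absorbance 560 nm. DMSO served as negative control and baseline; both signal gain and loss were modelled.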

[13] = read-out: Interleukin-1 alpha (IL1a), IL1A (gene 3552); test: BSK_BE3C_IL1a: BioMAP Diversity Plus: BE3C Assay for Interleukin-1 alpha (IL1a) Biomarker Activity (AID 2283016; active = hit-call score of the fitted dose curve at least 0.9, where 1 is the maximum; inactive = score below 0.9); conditions: primary human bronchial epithelial cells; actives raise or lower the signal
How it was run: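 Measured in human lung primary bronchial epithelial cells: IL-1a by ELISA at 24 h after dosing, with bidirectional fitting against DMSO.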

[14] = read-out: Monocyte Chemoattractant Protein-1 (MCP1), CCL2 (gene 6347); test: BSK_3C_MCP1: BioMAP Diversity Plus: 3C Assay for Monocyte Chemoattractant Protein-1 (MCP1) Biomarker Activity (AID 2283017; active = hit-call score of the fitted dose curve at least 0.9, where 1 is the maximum; inactive = score below 0.9); conditions: primary human endothelial cells (HUVEC); actives raise or lower the signal
How it was run: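 Primary human umbilical vein endothelial cells (3C system) were exposed to test chemical for 24 h, after which MCP-1 was quantified by ELISA. Activity was fitted bidirectionally against DMSO as negative control and baseline.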

[15] = read-out: Monocyte Chemoattractant Protein-1 (MCP1), CCL2 (gene 6347); test: BSK_4H_MCP1: BioMAP Diversity Plus: 4H Assay for Monocyte Chemoattractant Protein-1 (MCP1) Biomarker Activity (AID 2283018; active = hit-call score of the fitted dose curve at least 0.9, where 1 is the maximum; inactive = score below 0.9); conditions: primary human endothelial cells (HUVEC); actives raise or lower the signal
How it was run: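 Primary human umbilical vein endothelium is exposed to chemical for 24 h before MCP-1 is assayed by ELISA. Concentration-response fitted bidirectionally relative to DMSO.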

[16] = read-out: Interleukin-8 (IL8), CXCL8 (gene 3576); test: BSK_3C_IL8: BioMAP Diversity Plus: 3C Assay for Interleukin-8 (IL8) Biomarker Activity (AID 2283020; active = hit-call score of the fitted dose curve at least 0.9, where 1 is the maximum; inactive = score below 0.9); conditions: primary human endothelial cells (HUVEC); actives raise or lower the signal
How it was run: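 Using DMSO-treated wells as the baseline, bidirectional curve fitting was applied to ELISA-measured IL-8 from human umbilical vein endothelial cultures sampled 24 h after compound addition.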

[17] = read-out: Human Leukocyte Antigen - DR isotype (HLADR), HLA-DRA (gene 3122); test: BSK_3C_HLADR: BioMAP Diversity Plus: 3C Assay for Human Leukocyte Antigen - DR isotype (HLADR) Biomarker Activity (AID 2283019; active = hit-call score of the fitted dose curve at least 0.9, where 1 is the maximum; inactive = score below 0.9;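 note: ELISA of cell-surface HLA-DR on HUVEC 24 h after dosing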); conditions: primary human endothelial cells (HUVEC); actives raise or lower the signal
How it was run: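 Primary human umbilical vein endothelial cells (3C system) were dosed with compound and cell-surface HLA-DR was quantified by ELISA at 24 h. Activity was fitted bidirectionally against DMSO as negative control and baseline.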

[18] = read-out: E-selectin (Homo sapiens) (UniProt P16581); test: BSK_3C_Eselectin: BioMAP Diversity Plus: 3C Assay for Eselectin Biomarker Activity (AID 2283015; active = hit-call score of the fitted dose curve at least 0.9, where 1 is the maximum; inactive = score below 0.9;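 note: cell surface E-selectin protein quantified by ELISA 24 h after dosing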); conditions: primary human endothelial cells (HUVEC); actives raise or lower the signal
How it was run: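 Primary human umbilical vein endothelial cells (3C system) were dosed with chemical and cell-surface E-selectin measured by ELISA 24 h later. Bidirectional curve fitting used DMSO as negative control and baseline.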

Measured: AC50

Sequence of human Retinoid X Receptor beta (RXRb), RXRB (gene 6257) (P28702 whole entry, looked up, the tested form may be a part): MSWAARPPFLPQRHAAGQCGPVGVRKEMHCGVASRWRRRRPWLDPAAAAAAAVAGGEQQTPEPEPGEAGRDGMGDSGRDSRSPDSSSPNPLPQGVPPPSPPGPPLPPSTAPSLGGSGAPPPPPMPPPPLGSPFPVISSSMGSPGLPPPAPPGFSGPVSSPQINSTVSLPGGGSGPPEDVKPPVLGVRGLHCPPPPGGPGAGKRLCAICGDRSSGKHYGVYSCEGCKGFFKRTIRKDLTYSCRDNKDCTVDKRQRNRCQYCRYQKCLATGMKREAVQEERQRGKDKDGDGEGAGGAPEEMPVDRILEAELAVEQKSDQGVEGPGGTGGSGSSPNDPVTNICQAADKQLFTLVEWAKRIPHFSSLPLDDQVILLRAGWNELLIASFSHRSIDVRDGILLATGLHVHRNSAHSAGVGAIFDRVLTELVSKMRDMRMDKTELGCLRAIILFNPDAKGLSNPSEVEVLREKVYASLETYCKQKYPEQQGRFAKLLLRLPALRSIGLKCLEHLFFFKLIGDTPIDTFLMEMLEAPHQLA
Sequence of human Thyroid Receptor alpha (THRa1), THRA (gene 7067) (P10827 whole entry, looked up, the tested form may be a part): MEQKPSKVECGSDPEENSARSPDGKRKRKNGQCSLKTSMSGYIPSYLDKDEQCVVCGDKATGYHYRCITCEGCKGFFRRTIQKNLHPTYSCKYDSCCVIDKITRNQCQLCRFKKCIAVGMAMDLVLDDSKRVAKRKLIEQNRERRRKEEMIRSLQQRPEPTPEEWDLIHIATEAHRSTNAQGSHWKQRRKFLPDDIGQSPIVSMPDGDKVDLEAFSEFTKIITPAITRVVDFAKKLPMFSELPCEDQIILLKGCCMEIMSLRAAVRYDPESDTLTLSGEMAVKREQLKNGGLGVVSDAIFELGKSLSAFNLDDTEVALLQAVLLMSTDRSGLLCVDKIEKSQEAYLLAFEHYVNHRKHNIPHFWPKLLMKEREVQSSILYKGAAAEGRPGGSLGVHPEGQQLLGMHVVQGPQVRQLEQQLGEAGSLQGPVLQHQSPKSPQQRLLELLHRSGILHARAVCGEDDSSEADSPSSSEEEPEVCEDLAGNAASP
Sequence of human Retinoic Acid Receptor gamma (RARg), RARG (gene 5916) (P13631 whole entry, looked up, the tested form may be a part): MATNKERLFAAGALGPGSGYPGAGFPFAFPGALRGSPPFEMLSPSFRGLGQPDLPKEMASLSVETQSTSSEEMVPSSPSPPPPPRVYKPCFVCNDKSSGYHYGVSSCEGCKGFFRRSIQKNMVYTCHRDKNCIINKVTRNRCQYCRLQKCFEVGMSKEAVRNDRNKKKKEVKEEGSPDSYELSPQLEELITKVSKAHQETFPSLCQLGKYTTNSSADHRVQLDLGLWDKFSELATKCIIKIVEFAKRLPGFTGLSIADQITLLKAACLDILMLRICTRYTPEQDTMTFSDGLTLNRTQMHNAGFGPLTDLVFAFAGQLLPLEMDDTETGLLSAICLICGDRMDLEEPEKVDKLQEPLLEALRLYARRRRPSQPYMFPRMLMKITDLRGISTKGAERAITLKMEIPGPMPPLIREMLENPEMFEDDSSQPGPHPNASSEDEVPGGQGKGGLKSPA
Sequence of Nuclear receptor subfamily 1 group I member 2 (Homo sapiens) (O75469 whole entry, looked up, the tested form may be a part): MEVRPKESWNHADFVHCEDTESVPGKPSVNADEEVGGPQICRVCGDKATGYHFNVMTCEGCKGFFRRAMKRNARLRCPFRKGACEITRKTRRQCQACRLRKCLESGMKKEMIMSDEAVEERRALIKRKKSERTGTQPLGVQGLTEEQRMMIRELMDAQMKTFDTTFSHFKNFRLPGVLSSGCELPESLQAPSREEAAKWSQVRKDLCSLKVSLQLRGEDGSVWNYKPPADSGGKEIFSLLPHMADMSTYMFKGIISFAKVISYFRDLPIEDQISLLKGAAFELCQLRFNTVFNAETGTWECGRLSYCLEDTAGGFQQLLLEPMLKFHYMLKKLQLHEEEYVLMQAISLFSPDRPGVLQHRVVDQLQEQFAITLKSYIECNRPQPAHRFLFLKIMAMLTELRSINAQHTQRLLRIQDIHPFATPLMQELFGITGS
Sequence of human RAR-related Orphan Receptor gamma (RORg), RORC (gene 6097) (P51449 whole entry, looked up, the tested form may be a part): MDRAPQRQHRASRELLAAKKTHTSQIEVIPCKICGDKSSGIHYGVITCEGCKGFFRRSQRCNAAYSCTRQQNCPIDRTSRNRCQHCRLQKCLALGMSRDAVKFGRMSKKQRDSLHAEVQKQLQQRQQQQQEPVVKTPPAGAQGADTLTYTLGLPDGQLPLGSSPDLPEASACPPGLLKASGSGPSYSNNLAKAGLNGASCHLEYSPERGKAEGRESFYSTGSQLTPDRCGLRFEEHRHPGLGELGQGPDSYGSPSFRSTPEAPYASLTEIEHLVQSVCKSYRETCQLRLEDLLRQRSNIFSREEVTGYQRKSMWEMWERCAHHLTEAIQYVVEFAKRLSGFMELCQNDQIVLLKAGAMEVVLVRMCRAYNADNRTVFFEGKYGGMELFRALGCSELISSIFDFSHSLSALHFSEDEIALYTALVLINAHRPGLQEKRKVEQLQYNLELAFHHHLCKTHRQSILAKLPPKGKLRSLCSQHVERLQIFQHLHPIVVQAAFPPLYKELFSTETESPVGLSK
Sequence of Retinoic acid receptor RXR-alpha (Homo sapiens) (P19793 whole entry, looked up, the tested form may be a part): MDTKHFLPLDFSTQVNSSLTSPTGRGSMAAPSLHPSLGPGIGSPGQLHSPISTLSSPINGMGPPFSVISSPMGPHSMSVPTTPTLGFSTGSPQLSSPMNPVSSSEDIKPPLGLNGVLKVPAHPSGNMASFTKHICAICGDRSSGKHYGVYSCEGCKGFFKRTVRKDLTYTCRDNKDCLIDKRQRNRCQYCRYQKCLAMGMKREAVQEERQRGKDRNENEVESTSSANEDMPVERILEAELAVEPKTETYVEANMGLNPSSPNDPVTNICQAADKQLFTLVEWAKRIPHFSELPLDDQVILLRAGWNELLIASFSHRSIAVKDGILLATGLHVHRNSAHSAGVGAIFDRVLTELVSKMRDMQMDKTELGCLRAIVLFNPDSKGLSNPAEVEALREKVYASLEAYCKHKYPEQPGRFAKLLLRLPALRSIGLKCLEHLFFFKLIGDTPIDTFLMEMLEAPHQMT
Sequence of Peroxisome proliferator-activated receptor gamma (Homo sapiens) (P37231 whole entry, looked up, the tested form may be a part): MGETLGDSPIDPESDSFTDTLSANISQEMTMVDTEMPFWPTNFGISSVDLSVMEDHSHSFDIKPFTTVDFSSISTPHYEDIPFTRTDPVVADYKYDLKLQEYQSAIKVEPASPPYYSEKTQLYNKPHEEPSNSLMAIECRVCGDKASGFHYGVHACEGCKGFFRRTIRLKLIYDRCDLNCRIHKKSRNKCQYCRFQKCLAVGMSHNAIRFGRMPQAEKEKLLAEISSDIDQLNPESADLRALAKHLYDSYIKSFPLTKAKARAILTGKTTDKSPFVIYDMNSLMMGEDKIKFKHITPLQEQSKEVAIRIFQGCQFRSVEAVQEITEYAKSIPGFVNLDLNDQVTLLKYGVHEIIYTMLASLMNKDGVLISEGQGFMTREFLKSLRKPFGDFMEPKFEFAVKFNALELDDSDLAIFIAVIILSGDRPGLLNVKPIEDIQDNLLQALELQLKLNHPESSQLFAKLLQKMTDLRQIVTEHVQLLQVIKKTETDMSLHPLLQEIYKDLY
Sequence of Retinoic acid receptor alpha (Homo sapiens) (P10276 whole entry, looked up, the tested form may be a part): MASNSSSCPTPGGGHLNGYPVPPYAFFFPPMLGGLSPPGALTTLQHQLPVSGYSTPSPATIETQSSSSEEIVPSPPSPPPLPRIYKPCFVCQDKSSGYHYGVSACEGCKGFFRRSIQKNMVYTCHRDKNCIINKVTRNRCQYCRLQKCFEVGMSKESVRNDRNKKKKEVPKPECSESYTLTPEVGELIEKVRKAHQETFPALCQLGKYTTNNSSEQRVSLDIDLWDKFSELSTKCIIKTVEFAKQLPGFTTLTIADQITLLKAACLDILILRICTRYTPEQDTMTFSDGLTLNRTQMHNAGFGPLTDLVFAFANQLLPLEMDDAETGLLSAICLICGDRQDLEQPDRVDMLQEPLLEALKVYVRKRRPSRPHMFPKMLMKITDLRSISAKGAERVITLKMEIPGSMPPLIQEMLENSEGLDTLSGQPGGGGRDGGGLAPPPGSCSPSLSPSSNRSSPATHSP
Sequence of human RAR-related Orphan Receptor beta (RORb), RORB (gene 6096) (Q92753 whole entry, looked up, the tested form may be a part): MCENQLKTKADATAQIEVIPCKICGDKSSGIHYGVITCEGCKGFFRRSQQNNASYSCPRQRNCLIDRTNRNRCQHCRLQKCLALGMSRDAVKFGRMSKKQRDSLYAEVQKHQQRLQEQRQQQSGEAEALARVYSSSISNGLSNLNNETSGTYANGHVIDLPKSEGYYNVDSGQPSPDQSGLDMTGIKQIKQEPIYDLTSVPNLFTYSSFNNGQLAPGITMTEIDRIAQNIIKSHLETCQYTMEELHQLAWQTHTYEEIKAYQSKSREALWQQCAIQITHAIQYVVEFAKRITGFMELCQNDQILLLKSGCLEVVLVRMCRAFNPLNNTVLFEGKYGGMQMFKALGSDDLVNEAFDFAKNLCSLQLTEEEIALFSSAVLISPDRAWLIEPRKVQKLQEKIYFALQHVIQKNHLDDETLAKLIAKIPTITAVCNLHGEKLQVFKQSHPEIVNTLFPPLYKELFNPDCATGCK
Sequence of human Retinoic Acid Receptor beta (RARb), RARB (gene 5915) (P10826 whole entry, looked up, the tested form may be a part): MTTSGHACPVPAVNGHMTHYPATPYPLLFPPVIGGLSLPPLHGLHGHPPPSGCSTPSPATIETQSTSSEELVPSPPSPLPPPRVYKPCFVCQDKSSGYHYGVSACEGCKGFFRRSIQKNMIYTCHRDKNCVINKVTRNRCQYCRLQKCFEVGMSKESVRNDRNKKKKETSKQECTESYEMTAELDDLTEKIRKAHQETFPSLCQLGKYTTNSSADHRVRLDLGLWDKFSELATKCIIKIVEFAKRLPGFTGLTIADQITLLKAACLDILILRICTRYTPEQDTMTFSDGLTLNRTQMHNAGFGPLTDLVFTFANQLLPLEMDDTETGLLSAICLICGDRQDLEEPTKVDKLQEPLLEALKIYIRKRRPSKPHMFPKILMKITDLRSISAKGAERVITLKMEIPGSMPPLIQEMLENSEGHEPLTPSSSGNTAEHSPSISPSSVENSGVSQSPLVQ

CC(C)C1CCC(Cc2ccc(Cl)cc2)C1(O)Cn1cncn1 (configuration not stated)
active: [4] 1790 nM
inactive: [1] | [2] | [3] | [5] | [6] | [7] | [8]

CCC[CH2][Sn]([CH2]CCC)([CH2]CCC)[O]C(=O)c1ccccc1
active: [3] 11.6 nM | [4] 344 nM | [6] 5.75 nM | [7] 105 nM

Cl/C=C\C[N+]12CN3CN(CN(C3)C1)C2
inactive: [3] | [9] | [6]

N#Cc1ccccn1
inactive: [9]

N#CCCO
inactive: [5] | [9] | [10] | [6] | [8]

CC(C)OC(=O)Nc1ccccc1
inactive: [1] | [2] | [3] | [4] | [5] | [8]

COc1ccc(C=O)cc1OC
inactive: [3] | [9] | [10] | [6] | [8]

CCc1ccccc1N
inactive: [3] | [4] | [9] | [10]

CCOP(OCC)OCC
inactive: [1] | [2] | [4] | [10] | [7]

Fc1ccc(C2(Cn3cncn3)OC2c2ccccc2Cl)cc1 (configuration not stated)
inactive: [3] | [5] | [6]
active: [4] 2240 nM

COP(=S)(OC)Oc1ccc(S(=O)(=O)N(C)C)cc1
inactive: [11] | [12] | [3] | [4] | [6] | [8] | [13] | [14] | [15] | [16]

O=C(O)CCC(F)(C(F)(F)F)C(F)(F)F
inactive: [11] | [12] | [13] | [14] | [15] | [17] | [16]

COc1cccc(C=O)c1
inactive: [1] | [9]

ClC1=C(Cl)[C@]2(Cl)[C@H]3[C@H]([C@H]4C=C[C@H]3C4)[C@@]1(Cl)C2(Cl)Cl
inactive: [11] | [8] | [18] | [13] | [16]
active: [12] 20000 nM | [3] 64000 nM | [4] 794 nM | [14] 3970 nM | [15] 748 nM

O=C(O)Cc1ccccc1
inactive: [1] | [2] | [3] | [4] | [9] | [6] | [7]

C=C(C)C#N
inactive: [1] | [2] | [9] | [6]

CN(C)N=O
not listed: [1] | [2] | [3] | [9] | [10] | [17] | [18]
inactive: all other assays above
